{"source": "the supplement of paper PMC11732987", "about": "“Enantioselective OTUD7B fragment discovery through chemoproteomics screening and high-throughput optimisation” (Communications Chemistry, 2025)", "note": "Values without a mark were called inactive.", "data": [{"compound": "OC1CN(Cc2sccc12)C(=O)CCl", "assay": "log2 ratio of Biotin-Ahx-Ub-VS probe labelling (compound/DMSO); higher = less target engagement, active = hit call of the paper (q ≤ 0.05, log2 ratio ≤ -1)", "settings": "compound concentration: 50uM; treatment time: 3 h", "method": "(§1)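 Round 2 competitive ABPP in HEK293T lysate. Purified HTC-D2B compounds were tested at 50 and 200 µM for 3 h, followed by Biotin-Ahx-Ub-VS enrichment and diaPASEF LC-MS/MS. Values are the average log2 ratio (compound/DMSO) from an unpaired t-test (n=3 treated, n=26 DMSO).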", "values": [{"target": "UniProt Q8TE49", "sequence (Q8TE49 whole entry)": "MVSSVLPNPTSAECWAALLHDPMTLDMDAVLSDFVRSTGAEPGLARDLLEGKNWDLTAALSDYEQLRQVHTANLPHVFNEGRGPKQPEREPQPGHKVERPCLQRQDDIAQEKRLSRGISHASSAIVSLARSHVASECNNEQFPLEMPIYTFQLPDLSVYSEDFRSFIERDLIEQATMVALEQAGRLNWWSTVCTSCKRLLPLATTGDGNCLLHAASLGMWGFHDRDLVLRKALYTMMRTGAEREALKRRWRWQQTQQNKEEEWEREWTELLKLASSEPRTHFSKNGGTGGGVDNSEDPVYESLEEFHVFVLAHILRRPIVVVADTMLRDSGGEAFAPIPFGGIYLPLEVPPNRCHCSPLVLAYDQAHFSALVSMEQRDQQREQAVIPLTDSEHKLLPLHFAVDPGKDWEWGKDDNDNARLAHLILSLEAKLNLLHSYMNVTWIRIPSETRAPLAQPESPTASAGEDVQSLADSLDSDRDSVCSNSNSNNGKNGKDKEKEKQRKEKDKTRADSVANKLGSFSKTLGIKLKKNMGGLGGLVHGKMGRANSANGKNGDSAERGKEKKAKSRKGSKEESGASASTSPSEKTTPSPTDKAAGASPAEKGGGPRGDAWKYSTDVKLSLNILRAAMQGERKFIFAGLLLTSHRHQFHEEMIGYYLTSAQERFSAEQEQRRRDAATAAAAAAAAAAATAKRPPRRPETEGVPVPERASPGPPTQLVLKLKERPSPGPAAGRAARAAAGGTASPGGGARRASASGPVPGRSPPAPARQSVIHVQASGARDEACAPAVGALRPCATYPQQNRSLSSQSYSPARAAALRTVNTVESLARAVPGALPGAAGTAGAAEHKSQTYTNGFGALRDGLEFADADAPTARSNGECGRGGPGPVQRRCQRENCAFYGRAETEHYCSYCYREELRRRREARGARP", "log2 ratio of Biotin-Ahx-Ub-VS probe labelling": "-1.87 (active)"}, {"target": "USP16 (UniProt Q9Y5T5)", "log2 ratio of Biotin-Ahx-Ub-VS probe labelling": -0.903}, {"target": "USP54 (UniProt Q70EL1)", "sequence (Q70EL1 whole entry)": "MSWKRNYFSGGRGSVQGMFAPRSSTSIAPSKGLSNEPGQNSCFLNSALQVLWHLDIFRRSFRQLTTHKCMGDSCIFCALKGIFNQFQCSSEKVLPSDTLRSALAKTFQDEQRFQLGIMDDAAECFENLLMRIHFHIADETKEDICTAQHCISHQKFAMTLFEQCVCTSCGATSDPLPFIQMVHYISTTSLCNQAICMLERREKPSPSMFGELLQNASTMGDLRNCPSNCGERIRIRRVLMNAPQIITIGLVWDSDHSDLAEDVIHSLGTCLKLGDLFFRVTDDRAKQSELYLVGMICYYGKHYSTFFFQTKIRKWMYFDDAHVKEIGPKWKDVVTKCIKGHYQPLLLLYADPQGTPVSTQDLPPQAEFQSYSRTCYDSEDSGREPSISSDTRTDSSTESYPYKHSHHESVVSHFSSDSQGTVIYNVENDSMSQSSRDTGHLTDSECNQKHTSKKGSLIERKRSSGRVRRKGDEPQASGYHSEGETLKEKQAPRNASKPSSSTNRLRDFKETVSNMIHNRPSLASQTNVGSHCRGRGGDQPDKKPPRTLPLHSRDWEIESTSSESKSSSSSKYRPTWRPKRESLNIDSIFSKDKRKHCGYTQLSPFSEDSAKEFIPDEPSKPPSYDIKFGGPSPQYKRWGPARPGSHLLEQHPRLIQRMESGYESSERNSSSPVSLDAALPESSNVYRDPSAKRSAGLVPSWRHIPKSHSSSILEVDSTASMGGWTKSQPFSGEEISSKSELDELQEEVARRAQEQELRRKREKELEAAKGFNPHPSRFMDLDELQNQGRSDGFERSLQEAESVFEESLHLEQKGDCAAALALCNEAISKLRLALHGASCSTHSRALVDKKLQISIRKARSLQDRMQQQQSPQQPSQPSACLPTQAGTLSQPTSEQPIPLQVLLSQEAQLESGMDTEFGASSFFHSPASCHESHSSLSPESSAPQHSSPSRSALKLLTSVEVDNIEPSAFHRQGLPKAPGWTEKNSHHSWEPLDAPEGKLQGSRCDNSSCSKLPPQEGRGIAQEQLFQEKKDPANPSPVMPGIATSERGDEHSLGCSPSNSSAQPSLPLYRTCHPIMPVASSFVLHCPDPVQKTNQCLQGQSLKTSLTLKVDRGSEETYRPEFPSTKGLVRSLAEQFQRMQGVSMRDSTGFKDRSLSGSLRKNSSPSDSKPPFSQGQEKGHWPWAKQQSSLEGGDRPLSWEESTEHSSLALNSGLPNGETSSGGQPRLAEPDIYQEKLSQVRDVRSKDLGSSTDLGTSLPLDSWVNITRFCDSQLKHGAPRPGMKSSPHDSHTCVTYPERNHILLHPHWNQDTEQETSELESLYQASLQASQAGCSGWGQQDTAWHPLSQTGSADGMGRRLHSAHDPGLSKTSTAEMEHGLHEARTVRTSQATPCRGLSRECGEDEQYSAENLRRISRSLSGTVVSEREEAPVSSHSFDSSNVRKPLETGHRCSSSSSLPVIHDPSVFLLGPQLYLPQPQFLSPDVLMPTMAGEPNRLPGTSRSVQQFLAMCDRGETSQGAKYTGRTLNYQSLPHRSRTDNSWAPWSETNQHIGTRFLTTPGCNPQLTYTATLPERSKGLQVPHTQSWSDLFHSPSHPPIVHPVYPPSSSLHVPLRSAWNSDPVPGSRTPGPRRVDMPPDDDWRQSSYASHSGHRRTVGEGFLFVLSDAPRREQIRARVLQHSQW", "log2 ratio of Biotin-Ahx-Ub-VS probe labelling": 0.561}, {"target": "USP22 (UniProt Q9UPT9)", "log2 ratio of Biotin-Ahx-Ub-VS probe labelling": 0.0108}, {"target": "UniProt O00487", "log2 ratio of Biotin-Ahx-Ub-VS probe labelling": 0.0337}, {"target": "UCHL1 (UniProt P09936)", "sequence (P09936 whole entry, looked up)": "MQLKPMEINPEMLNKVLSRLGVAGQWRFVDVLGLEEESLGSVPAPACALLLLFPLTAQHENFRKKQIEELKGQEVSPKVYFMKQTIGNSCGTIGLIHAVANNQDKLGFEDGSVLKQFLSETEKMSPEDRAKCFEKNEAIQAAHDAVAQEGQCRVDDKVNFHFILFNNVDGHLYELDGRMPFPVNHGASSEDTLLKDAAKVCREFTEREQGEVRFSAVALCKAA", "log2 ratio of Biotin-Ahx-Ub-VS probe labelling": -0.248}, {"target": "USP46 (UniProt P62068)", "log2 ratio of Biotin-Ahx-Ub-VS probe labelling": -0.289}, {"target": "PRPF8 (UniProt Q6P2Q9)", "log2 ratio of Biotin-Ahx-Ub-VS probe labelling": 0.0584}, {"target": "MINDY4 (UniProt Q4G0A6)", "log2 ratio of Biotin-Ahx-Ub-VS probe labelling": 0.0365}, {"target": "USP19 (UniProt O94966)", "log2 ratio of Biotin-Ahx-Ub-VS probe labelling": -0.389}, {"target": "USP48 (UniProt Q86UV5)", "sequence (Q86UV5 whole entry)": "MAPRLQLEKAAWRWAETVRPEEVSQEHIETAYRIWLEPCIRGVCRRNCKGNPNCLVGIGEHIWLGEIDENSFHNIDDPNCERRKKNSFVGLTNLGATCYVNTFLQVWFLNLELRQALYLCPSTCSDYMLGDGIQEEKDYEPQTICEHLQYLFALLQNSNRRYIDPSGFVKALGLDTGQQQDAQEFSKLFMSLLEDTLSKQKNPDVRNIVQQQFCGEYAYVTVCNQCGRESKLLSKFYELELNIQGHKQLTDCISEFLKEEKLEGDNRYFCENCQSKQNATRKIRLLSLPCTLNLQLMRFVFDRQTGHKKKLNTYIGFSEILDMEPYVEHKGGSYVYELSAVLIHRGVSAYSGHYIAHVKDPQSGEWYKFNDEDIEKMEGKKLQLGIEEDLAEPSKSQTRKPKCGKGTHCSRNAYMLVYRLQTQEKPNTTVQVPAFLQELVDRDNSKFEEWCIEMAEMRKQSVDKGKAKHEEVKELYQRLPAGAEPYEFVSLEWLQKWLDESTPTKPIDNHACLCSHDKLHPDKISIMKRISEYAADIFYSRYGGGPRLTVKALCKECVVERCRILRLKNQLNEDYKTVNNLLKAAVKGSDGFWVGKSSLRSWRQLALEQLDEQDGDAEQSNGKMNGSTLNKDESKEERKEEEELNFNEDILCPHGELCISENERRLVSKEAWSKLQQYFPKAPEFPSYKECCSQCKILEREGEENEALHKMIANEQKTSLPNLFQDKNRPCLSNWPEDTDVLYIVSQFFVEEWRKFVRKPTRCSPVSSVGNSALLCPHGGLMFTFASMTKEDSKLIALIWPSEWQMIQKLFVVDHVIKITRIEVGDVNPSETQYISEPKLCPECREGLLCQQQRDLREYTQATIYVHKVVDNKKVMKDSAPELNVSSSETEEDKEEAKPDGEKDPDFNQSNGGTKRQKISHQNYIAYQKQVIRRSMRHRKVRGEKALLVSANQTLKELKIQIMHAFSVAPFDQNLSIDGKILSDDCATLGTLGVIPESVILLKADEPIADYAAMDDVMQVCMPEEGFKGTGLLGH", "log2 ratio of Biotin-Ahx-Ub-VS probe labelling": -0.157}, {"target": "OTUB1 (UniProt Q96FW1)", "log2 ratio of Biotin-Ahx-Ub-VS probe labelling": 0.196}, {"target": "OTUD4 (UniProt Q01804)", "sequence (Q01804 whole entry)": "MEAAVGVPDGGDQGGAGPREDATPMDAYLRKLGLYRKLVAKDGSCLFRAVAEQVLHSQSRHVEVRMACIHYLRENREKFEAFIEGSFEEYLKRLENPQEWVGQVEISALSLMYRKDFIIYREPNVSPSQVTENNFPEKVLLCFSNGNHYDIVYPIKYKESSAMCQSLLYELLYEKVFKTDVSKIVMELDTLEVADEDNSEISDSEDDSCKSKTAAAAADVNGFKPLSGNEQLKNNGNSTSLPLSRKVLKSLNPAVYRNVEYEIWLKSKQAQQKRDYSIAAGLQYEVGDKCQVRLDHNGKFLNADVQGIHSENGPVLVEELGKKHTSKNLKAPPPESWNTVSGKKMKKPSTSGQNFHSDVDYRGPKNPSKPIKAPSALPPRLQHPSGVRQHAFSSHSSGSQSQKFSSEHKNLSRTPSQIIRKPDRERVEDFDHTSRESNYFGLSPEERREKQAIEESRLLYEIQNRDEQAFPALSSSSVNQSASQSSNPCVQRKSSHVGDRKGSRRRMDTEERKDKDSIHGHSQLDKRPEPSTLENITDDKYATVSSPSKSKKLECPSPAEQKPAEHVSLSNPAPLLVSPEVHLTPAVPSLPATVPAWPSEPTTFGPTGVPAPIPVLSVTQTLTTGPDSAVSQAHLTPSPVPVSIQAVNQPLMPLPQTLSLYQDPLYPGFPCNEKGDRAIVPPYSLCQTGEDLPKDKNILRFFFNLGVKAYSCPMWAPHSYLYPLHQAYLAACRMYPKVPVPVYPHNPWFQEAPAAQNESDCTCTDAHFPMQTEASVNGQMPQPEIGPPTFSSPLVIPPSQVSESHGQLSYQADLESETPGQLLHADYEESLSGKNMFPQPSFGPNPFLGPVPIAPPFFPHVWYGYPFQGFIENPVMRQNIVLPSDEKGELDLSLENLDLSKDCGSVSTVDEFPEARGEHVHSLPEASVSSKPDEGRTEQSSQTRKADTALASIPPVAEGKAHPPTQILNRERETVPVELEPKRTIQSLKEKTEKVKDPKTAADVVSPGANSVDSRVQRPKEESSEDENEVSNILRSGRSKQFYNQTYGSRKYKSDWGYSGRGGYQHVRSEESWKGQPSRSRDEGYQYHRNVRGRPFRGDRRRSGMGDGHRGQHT", "log2 ratio of Biotin-Ahx-Ub-VS probe labelling": -0.695}, {"target": "EIF3F (UniProt O00303)", "log2 ratio of Biotin-Ahx-Ub-VS probe labelling": -0.0817}, {"target": "OTUD6B (UniProt Q8N6M0)", "log2 ratio of Biotin-Ahx-Ub-VS probe labelling": -0.139}, {"target": "FAM105A (UniProt Q9NUU6)", "log2 ratio of Biotin-Ahx-Ub-VS probe labelling": -0.0183}, {"target": "UniProt Q70EL2", "log2 ratio of Biotin-Ahx-Ub-VS probe labelling": 0.0417}, {"target": "USP15 (UniProt Q9Y4E8)", "log2 ratio of Biotin-Ahx-Ub-VS probe labelling": -0.214}, {"target": "USP4 (UniProt Q13107)", "log2 ratio of Biotin-Ahx-Ub-VS probe labelling": -0.154}, {"target": "UniProt Q9P2H5", "log2 ratio of Biotin-Ahx-Ub-VS probe labelling": -0.029}]}, {"compound": "OC1CN(Cc2sccc12)C(=O)CCl", "assay": "log2 ratio of Biotin-Ahx-Ub-VS probe labelling (compound/DMSO); higher = less target engagement, active = hit call of the paper (q ≤ 0.05, log2 ratio ≤ -1)", "settings": "compound concentration: 200uM; treatment time: 3 h", "method": "as §1", "values": [{"target": "UniProt Q8TE49", "log2 ratio of Biotin-Ahx-Ub-VS probe labelling": "-2.68 (active)"}, {"target": "USP16 (UniProt Q9Y5T5)", "log2 ratio of Biotin-Ahx-Ub-VS probe labelling": -0.0352}, {"target": "USP54 (UniProt Q70EL1)", "log2 ratio of Biotin-Ahx-Ub-VS probe labelling": -0.559}, {"target": "USP22 (UniProt Q9UPT9)", "log2 ratio of Biotin-Ahx-Ub-VS probe labelling": -0.267}, {"target": "UniProt O00487", "log2 ratio of Biotin-Ahx-Ub-VS probe labelling": -0.128}, {"target": "UCHL1 (UniProt P09936)", "log2 ratio of Biotin-Ahx-Ub-VS probe labelling": -0.0486}, {"target": "USP46 (UniProt P62068)", "log2 ratio of Biotin-Ahx-Ub-VS probe labelling": -0.565}, {"target": "PRPF8 (UniProt Q6P2Q9)", "log2 ratio of Biotin-Ahx-Ub-VS probe labelling": 0.0922}, {"target": "MINDY4 (UniProt Q4G0A6)", "log2 ratio of Biotin-Ahx-Ub-VS probe labelling": 0.686}, {"target": "USP19 (UniProt O94966)", "log2 ratio of Biotin-Ahx-Ub-VS probe labelling": -0.703}, {"target": "USP48 (UniProt Q86UV5)", "log2 ratio of Biotin-Ahx-Ub-VS probe labelling": -0.225}, {"target": "OTUB1 (UniProt Q96FW1)", "log2 ratio of Biotin-Ahx-Ub-VS probe labelling": -0.0449}, {"target": "OTUD4 (UniProt Q01804)", "log2 ratio of Biotin-Ahx-Ub-VS probe labelling": "-1.48 (active)"}, {"target": "EIF3F (UniProt O00303)", "log2 ratio of Biotin-Ahx-Ub-VS probe labelling": 0.103}, {"target": "OTUD6B (UniProt Q8N6M0)", "log2 ratio of Biotin-Ahx-Ub-VS probe labelling": -0.239}, {"target": "FAM105A (UniProt Q9NUU6)", "log2 ratio of Biotin-Ahx-Ub-VS probe labelling": 0.114}, {"target": "UniProt Q70EL2", "log2 ratio of Biotin-Ahx-Ub-VS probe labelling": -0.242}, {"target": "USP15 (UniProt Q9Y4E8)", "log2 ratio of Biotin-Ahx-Ub-VS probe labelling": -0.404}, {"target": "USP4 (UniProt Q13107)", "log2 ratio of Biotin-Ahx-Ub-VS probe labelling": 0.0977}, {"target": "UniProt Q9P2H5", "log2 ratio of Biotin-Ahx-Ub-VS probe labelling": -0.0467}]}]}
